Screens deposited in PubChem BioAssay by National Center for Advancing Translational Sciences (NCATS).
Hits are enriched below; roughly 14% of the tested compounds scored in any of these assays.
Giardia FBPA inh: Giardia lamblia aldolase inhibition | A8B2U2 | purified Giardia FBPA | Potency, µM (doses to about 59.6 µM), inactives show top-dose activity, negative = inhibition, most hits filed as inhibitors | actives 0.71% (n = 290,000); further: potency means the concentration at half of the fitted maximal effect; nearly all actives have a fitted effect of over 55% in size
Target sequence (A8B2U2 whole entry, looked up): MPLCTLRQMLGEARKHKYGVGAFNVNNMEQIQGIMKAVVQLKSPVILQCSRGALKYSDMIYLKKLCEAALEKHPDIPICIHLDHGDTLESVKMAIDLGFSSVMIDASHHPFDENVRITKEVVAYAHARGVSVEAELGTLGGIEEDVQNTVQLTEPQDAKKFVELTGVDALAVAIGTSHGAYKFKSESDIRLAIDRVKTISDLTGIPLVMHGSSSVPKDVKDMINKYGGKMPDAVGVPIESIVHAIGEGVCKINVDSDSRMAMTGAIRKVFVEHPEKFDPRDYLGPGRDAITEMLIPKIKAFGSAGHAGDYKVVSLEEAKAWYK
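Giardia FBPA (40 nM reagent) was preincubated 10 min at RT with compound (up to 57.5 uM final), then substrate plus GAPDH/TPI/NAD/arsenate coupling system with diaphorase/resazurin was added; resorufin fluorescence (525/598 nm) was read after 20 min.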
Pf growth 48h: inhibits P. falciparum growth in the first generation, 48 h; actives 5.9% (n = 310,000); Potency, µM (series often up to 28.7 µM), for the others: at the highest dose activity change, negative = inhibition, hits mostly inhibitors; P. falciparum luciferase growth in erythrocytes, 48 h; further: potency means the concentration at half of the fitted maximal effect
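First compound was added to culture medium, then infected red cells at 0.1% parasitemia and 2% hematocrit (final). After incubation at 37 C under 5% CO2, luciferase detection reagent was dispensed and light output recorded.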
HCMV antiviral: blocks human cytomegalovirus replication | HFF cells, HCMV-luciferase reporter, 72 h; stronger effect = lower value | activity change, negative = inhibition, % at 57.5 µM | actives 4.5% (n = 410,000) | AID 1259415; in the data active means activity change below about -60%; inconclusive means no clear call, values can overlap the other calls; inactive means above about -39%
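Cell-based, HFFs, 1000 cells/well, 16 h 37C; cpds in DMSO + HCMV-luc, MOI 1 PFU/cell; 72 h 37C; OneGlo luminescence after 5 min RT; norm. to buffer vs Salinomycin 10uM.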
Pf growth 96h: P. falciparum growth inhibition at 96 hour, primary screen for plastid delayed-death inhibitors. P. falciparum luciferase reporter growth, 96 h. Potency, µM (doses to about 28.7 µM), without a hit: top-dose activity change, negative = inhibition, most hits filed as inhibitors. actives 6.9% (n = 320,000); further: potency means the concentration at half of the fitted maximal effect
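P. falciparum expressing integrated firefly luciferase grown in erythrocytes (2% hematocrit, 0.05% parasitemia final) with compounds for 96 hours at 37 C, 5% CO2. Growth inhibition read as loss of luminescence after adding luciferase detection reagent.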
Sm TGR inh: S. mansoni TGR enzyme inhibition. Q962Y6. purified TGR, DTNB reduction, TNB absorbance 405 nm. Potency, µM (doses to about 114 µM), for inactives: at the highest dose activity change, negative = inhibition, hits mostly inhibitors. actives 3% (n = 360,000). AID 485364; further: potency means the concentration at half of the fitted maximal effect; nearly all actives have a fitted effect of over 60% in size
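TGR 20 nM + NADPH 100 uM (dispensed conc.), cpd preinc 15 min RT; start with NADPH (500 uM addition) then DTNB (15 mM addition). Kinetic TNB absorbance, 405 nm filter. Four-parameter Hill fit across titration.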
* marks the source's active call; other numbers are inactive results; [ ] = dose if it differs, or a comment. Unless noted, the call rests on the fitted dose curve; in most records, active means well fitted curve in the direction sought with a large enough effect; inconclusive means small, poorly fitted or top-dose-only effect, or another doubt; inactive means no such curve, though single readings can be large; an effect the other way counts as inactive or inconclusive. On the % scale 0 is the no-effect control and ±100 the full control effect.

Screening O=C(Cn1ncc2c3ccccc3n(Cc3ccccc3)c2c1=O)NCCCN1CCCC1=O returned Giardia FBPA inh -3%, Pf growth 48h inconclusive, HCMV antiviral -67*, Pf growth 96h inconclusive and Sm TGR inh -20%.
For CC1(C)NC(=O)[C@H]2CCCN21 the results were HCMV antiviral 6.
Screening CCc1nn(CC(=O)NCc2ccc(OC)c(OC)c2)c(=O)c2cc3sc(C)cc3n12 returned HCMV antiviral 37 and Sm TGR inh -7%.
COc1ccc(CN2CCN(Cc3cc(=O)oc4cc(C)ccc34)CC2)c(OC)c1OC was read as Giardia FBPA inh -5%, Pf growth 48h inconclusive, HCMV antiviral -5, Pf growth 96h 9.3µM* and Sm TGR inh inconclusive.
`CN(C)CCOC(=O)C1(c2ccccc2)CCCC1` gave Giardia FBPA inh -10%, HCMV antiviral 9, Pf growth 96h -101% and Sm TGR inh 4%.
For Cc1cccc(CSc2nc3ccccc3c(=O)n2C)c1 the results were Pf growth 48h inconclusive, HCMV antiviral -76*, Pf growth 96h inconclusive and Sm TGR inh 3%.
CC(C)N1C/C(=C/c2cccnc2)C(=O)/C(=C/c2cccnc2)C1 was read as Giardia FBPA inh 3%, Pf growth 48h 13µM*, HCMV antiviral -37, Pf growth 96h 304% and Sm TGR inh inconclusive.
Screening COCCn1c(SCC(=O)Nc2ccccc2OC)nc2c([nH]c3ccccc32)c1=O returned Pf growth 48h inconclusive, HCMV antiviral 23, Pf growth 96h 9.3µM* and Sm TGR inh 7%.
Screening CCc1ccc(S(=O)(=O)/N=C2\C=C(NS(=O)(=O)c3ccccc3)C(=O)c3ccccc32)cc1 returned Giardia FBPA inh inconclusive, Pf growth 48h 30%, HCMV antiviral -36, Pf growth 96h -10% and Sm TGR inh inconclusive.
For Nc1nc(N)c(-c2ccccc2)s1 the results were Pf growth 48h -12% and Pf growth 96h inconclusive.
Screening CC(CCc1ccccc1)NC(=O)C(=O)Nc1ccccc1 (centres undefined) returned Giardia FBPA inh 5%, Pf growth 48h 114%, HCMV antiviral 62, Pf growth 96h 0% and Sm TGR inh 0%.
For COC(=O)C1=CN(CCCN2CCCC2=O)C=C(C(=O)OC)C1c1ccccc1C(F)(F)F the results were Giardia FBPA inh 3%, Pf growth 48h inconclusive, HCMV antiviral -65* and Sm TGR inh 0%.
For Cc1cc(C(=O)CN2C(=O)NC(C)(CC(C)C)C2=O)c(C)n1-c1ccc2c(c1)OCO2 (centres undefined) the results were Giardia FBPA inh 1%, Pf growth 48h inconclusive, HCMV antiviral -12, Pf growth 96h 4.1µM* and Sm TGR inh -8%.
Screening CN(C)S(=O)(=O)c1ccc(C(=O)OCC(=O)N2CC3(C)CC2CC(C)(C)C3)cc1 (centres undefined) returned HCMV antiviral 5.
CCC/C=C(\CCC)C(NS(=O)(=O)c1cccc2cccnc12)c1ccc(C(=O)OC)cc1 (centres undefined) was read as Giardia FBPA inh 0%, Pf growth 48h inconclusive, HCMV antiviral -22, Pf growth 96h 13µM* and Sm TGR inh -14%.
For O=C(Nc1ccccc1F)c1cnccn1 the results were Giardia FBPA inh 5%, Pf growth 48h 43%, HCMV antiviral -15, Pf growth 96h inconclusive and Sm TGR inh 1%.
`O=C(Nc1cccc(C(=O)N2CCN(c3cccc(Cl)c3)CC2)c1)c1nsc2ccccc12` gave HCMV antiviral 72 and Sm TGR inh 1%.
`O=C(COC(=O)CCNS(=O)(=O)c1ccccc1)NC1CC1` gave HCMV antiviral 1.
For COc1cc(O)c(CCO)c2c1C(=O)C[C@@H](C)O2 the results were Giardia FBPA inh -4%, Pf growth 48h 7%, HCMV antiviral 1, Pf growth 96h 1.9µM* and Sm TGR inh -10%.
For FC(F)Oc1ccc(NC(=S)NC23CC4CC(CC(C4)C2)C3)cc1 the results were Giardia FBPA inh 16%, Pf growth 48h 4.1µM*, HCMV antiviral -37, Pf growth 96h 4.1µM* and Sm TGR inh 4%.
For CCSc1nnc(NC(=O)c2ccccc2C)s1 the results were Giardia FBPA inh -8%, Pf growth 48h 292%, HCMV antiviral 77, Pf growth 96h inconclusive and Sm TGR inh 7%.
`CCc1cc(-c2nnn(CCC3COCCO3)c2CC)ccc1-c1cn(Cc2ccccc2)nn1` (centres undefined) gave HCMV antiviral -83*.
